Sampled rows, rich in hits. Any-hit rate of the full collection: about 21%.
VP16 counter = inhibits Gal4-VP16 luciferase reporter, ROR gamma counter-screen | Potency, µM (top dose mostly 53.6 µM), for the others: at the highest dose activity, negative = inhibition, usual class: inhibitors | actives 3.5% (n = 310,000) | AID 2546 | Drosophila S2 Gal4-VP16 UAS-luciferase, luminescence, 20 h;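 note: Gal4-VP16 expression switched on by copper sulfate through the metallothionein promoter; potency is the fitted concentration of half-maximal effect; nearly all actives have a fitted effect of over 50% in size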
RORgamma inh = ROR gamma (mouse) transcription inhibition; Potency, µM (top dose mostly 53.6 µM), for inactives: at the top dose activity change, negative = inhibition, actives largely listed as inhibitors; Drosophila S2 Gal4-RORgamma UAS-luciferase reporter, 20 h; actives 5.4% (n = 310,000); AID 2551; P51450; note: potency is the fitted concentration of half-maximal effect; nearly all actives have a fitted effect of over 60% in size
Target sequence (P51450 whole entry, looked up, the tested form may be a part): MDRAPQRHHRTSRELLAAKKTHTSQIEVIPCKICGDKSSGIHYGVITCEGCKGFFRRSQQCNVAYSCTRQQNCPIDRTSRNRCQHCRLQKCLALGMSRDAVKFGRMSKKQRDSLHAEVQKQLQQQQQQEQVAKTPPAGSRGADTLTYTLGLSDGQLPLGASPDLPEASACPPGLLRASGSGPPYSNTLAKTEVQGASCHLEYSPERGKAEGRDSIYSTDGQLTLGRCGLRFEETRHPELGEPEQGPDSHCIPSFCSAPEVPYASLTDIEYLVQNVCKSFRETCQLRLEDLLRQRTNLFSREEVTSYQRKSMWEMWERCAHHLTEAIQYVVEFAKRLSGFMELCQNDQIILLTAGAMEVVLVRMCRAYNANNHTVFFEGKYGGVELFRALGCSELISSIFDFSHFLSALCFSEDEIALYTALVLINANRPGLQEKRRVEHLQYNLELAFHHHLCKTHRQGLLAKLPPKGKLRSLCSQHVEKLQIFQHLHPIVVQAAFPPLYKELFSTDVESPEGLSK
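Drosophila S2 cells stably expressing Gal4-DBD/mouse RORγ fusion under metallothionein promoter plus UAS-luciferase; compound 1 h, then 700 uM CuSO4 induction for 20 h at ambient temperature; inhibition read as reduced luminescence.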
DT40 TDP1 no CPT = qHTS for Inhibitors of human tyrosyl-DNA phosphodiesterase 1 (TDP1): qHTS in cells in absence of CPT | DT40 Tdp1-/- hTDP1 cells, no CPT, ATP luminescence, 48 h | Potency, µM (highest dose often 46.2 µM), for the others: at the highest dose activity change, negative = growth inhibition, actives largely listed as inhibitors | actives 15% (n = 420,000) | AID 686978, 2013; note: potency is the fitted concentration of half-maximal effect; nearly all actives have a fitted effect of over 55% in size
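Luminescent ATP content (CellTiter-Glo) served as the growth readout. Knockout chicken DT40 cells expressing human TDP1 were exposed to compounds without camptothecin for a minimum 48 hr at 37 °C.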
DT40 TDP1 CPT = growth inhibition of DT40 Tdp1-/-;hTDP1 cells with camptothecin (screen for TDP1 inhibitors) | chicken DT40 Tdp1-/-;hTDP1 cells + 20 nM CPT, ATP luminescence, 48 h | Potency, µM (titrated, usually from 46.2 µM), for inactives: at the highest dose activity change, negative = growth inhibition, most hits filed as inhibitors | actives 12% (n = 420,000) | AID 686979; note: potency is the fitted concentration of half-maximal effect; nearly all actives have a fitted effect of over 55% in size
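Chicken DT40 Tdp1-/- cells stably complemented with human TDP1 were seeded at 400 cells/well in medium containing 20 nM camptothecin, exposed to pin-transferred compounds, and grown at 37 °C for at least 48 hr. Viability was read as ATP luminescence.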
IL1B secr inh = inflammasome signaling inhibition, IL-1 beta readout; actives 4.7% (n = 360,000); THP-1 LPS/ATP IL-1B secretion, AlphaLISA, 16 h; active compounds read low; AID 743279; activity change, % at 57.5 µM; in the data active = activity change below about -50%; inconclusive = mostly about -30% to -49%
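Secreted IL-1B measured by AlphaLISA bead assay after 16 h compound exposure of THP-1 cells; compounds (final up to 57.5 uM) added 1 h before LPS (250 ng/mL) and ATP (1.25 mM) stimulation; lower signal means less secretion.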
ELG1 DNA repair = ELG1-dependent DNA repair inhibition | HEK293T ELG1-luciferase reporter, luminescence, 16 h; DNA damage induced by 5-fluorouridine | Potency, µM (top dose mostly 46.1 µM), for inactives: at the highest dose activity change, negative = inhibition, most hits filed as inhibitors | actives 2.3% (n = 330,000); note: potency is the fitted concentration of half-maximal effect; nearly all actives have a fitted effect of over 55% in size
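Cells (2,000 per well) received 5-fluorouridine plus test compound or DMSO and were incubated 16 hr at 37 °C, 5% CO2. Luciferase activity was read by luminescence 30 min after ONE-Glo addition; signal suppression marked inhibition of damage-induced ELG1 function.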
An asterisk follows results filed as active; ? = inconclusive; . = not tested or not shown; [ ] = another dose, or the depositor's remark. Unless noted, calls come from the whole dose curve; as a rule, active = well fitted curve in the direction sought with a large enough effect; inconclusive = small, poorly fitted or top-dose-only effect, or another doubt; inactive = no such curve, though single readings can be large; an effect the other way counts as inactive or inconclusive. % is set by controls: 0 for no effect and ±100 for the full control effect.

SMILES	VP16 counter	RORgamma inh	DT40 TDP1 no CPT	DT40 TDP1 CPT	IL1B secr inh	ELG1 DNA repair
CCOC(=O)c1c(C)oc2c1cc(NS(=O)(=O)c1ccc(C)cc1)c1ccccc12	.	.	21µM*	?	.	.
O=C(COc1cc(F)ccc1[N+](=O)[O-])Nc1ccc(N2CCCCC2)cc1	.	.	?	?	-67*	-10%
CN=c1scc(C)n1/N=C/c1ccc(O)c(O)c1O	7.1µM*	2.2µM*	18µM*	16µM*	?	?
Cc1cc(=O)[nH]c(SCC(=O)N2CCC(Cc3ccccc3)CC2)n1	-9%	-2%	6%	3%	?	12%
COCCNC(=O)CN(CCc1ccccc1)S(=O)(=O)c1ccc(Br)cc1	16%	22%	-16%	-9%	17	-4%
O=C1CCC(C(=O)OC(C(=O)c2c[nH]c3ccccc23)c2ccccc2)=NN1 (stereo not drawn)	7.1µM*	33%[10 µM]	8%	-21%	2	?
COc1ccc(/C=C/C(=O)c2c(C)cc(C)[nH]c2=O)c2ccccc12	14µM*	?	?	?	-99*	?
CC(=O)Nc1ccn(C2CC3OCC(NC(=O)C(NC(=O)OC(C)(C)C)C(C)OCc4ccccc4)C3O2)c(=O)n1 (stereo not drawn)	-5%	-19%	.	.	.	.
COCCNC(=O)c1ccc(-n2c(SCc3ccncc3)nc3ccccc3c2=O)cc1	-26%	13%	-28%	-8%	-73*	?
COCCN=c1scc(-c2ccco2)n1/N=C/c1ccc(O)c(O)c1O	-1%	?	?	?	33	20%
O=C(O)C1CCN(C(=O)CSc2nc3ccccc3c(=O)n2-c2ccc(Cl)cc2)CC1	4%	15%	19%	-8%	56	29%
Cc1ccc(S(=O)(=O)N2CCC(=O)N(C(COCc3ccc(C(F)(F)F)cc3)C(C)C)CC2)cc1 (stereo not drawn)	3%	?	12µM*	16µM*	-24	-10%
O=S(=O)(NC1CC1)c1ccc(S(=O)(=O)N2CCCC3(CCCCC3)C2)cc1	?	?	?	13µM*	3	5%
Cc1cccc(OCCC(=O)N(C)CC(=O)Nc2cccc3ccccc23)c1	-15%	14%	1%	-21%	-9	-18%
Cc1csc2nc(COC(=O)c3ccc(Cl)c([N+](=O)[O-])c3)cc(=O)n12	.	.	?	?	11	10%
CCCCn1nnnc1C(c1ccccc1)N1CCN(c2ccc(C(F)(F)F)cc2[N+](=O)[O-])CC1 (stereo not drawn)	.	.	18µM*	?	-12	.
COc1ccccc1-c1csc(C(O)c2ccc(F)cc2)n1 (stereo not drawn)	.	.	?	?	-15	.
COc1cc(C=O)c(-c2c(C=O)cc(OC)c3c2OCO3)c2c1OCO2	-6%	-22%[1.91 µM]	12µM*	?	15	-7%
COc1cccc(CNC(=O)CNS(=O)(=O)c2ccc3nc(C)sc3c2)c1	.	.	15µM*	?	.	.
OC(c1ccc(F)cc1)c1nc(-c2ccc(F)c(Cl)c2)cs1 (stereo not drawn)	.	.	?	?	-11	.
COc1cccc(NC(=O)C2CCN(S(=O)(=O)c3ccc4c(c3)NC(=O)CO4)CC2)c1	0%	38%	?	23µM*	-14	-8%
COc1ccccc1CCN=C(N)NS(=O)(=O)c1ccc(C)c(C)c1	-8%	1%	1%	-22%	-19	-4%
O=C(Nc1ccccn1)c1ccc2c(c1)OCCO2	2%	10µM*	?	?	-23	?
COc1cc2cc(CN(Cc3nnnn3C3CCCC3)C3CCCC3)c(=O)[nH]c2cc1OC	3%	0%	.	.	.	-4%
C=CCC1CCC/C(=N\NS(=O)(=O)c2ccc(C)cc2)C1 (stereo not drawn)	14%	-33%	11%	?	5	11%
SMILES	VP16 counter	RORgamma inh	DT40 TDP1 no CPT	DT40 TDP1 CPT	IL1B secr inh	ELG1 DNA repair
COc1ccc(C(=O)N2CCCC(Nc3ccc(C)c(C)c3)C2)c(OC)n1 (stereo not drawn)	-6%	-19%	-2%	-5%	-2	0%
Cc1cccc(CS(=O)(=O)Cc2ccc(C(=O)NCc3ccc(F)cc3)o2)c1	.	.	?	21µM*	.	.
COC(=O)CCC(=O)NC(=S)Nc1sc(C)c(C)c1C(N)=O	-1%	29%	0.15µM*	0.16µM*	5	0%
CC(C)C1N=C(c2ccc3c(c2)OCO3)CC(c2ccccc2O)N1 (stereo not drawn)	-1%	-27%	4.6µM*	5.2µM*	-19	?
CC(C)Cc1nc(SCc2cccnc2)c2c(=O)n(C)c(=O)n(C)c2n1	-3%	16%	?	18µM*	-16	?
Cc1cc(Cl)cc(C)c1OCCCCCn1ccnc1	18µM*	?	?	18µM*	-91*	-16%
OCC1(Cc2cccc(Cl)c2)CCCN(Cc2cnn(-c3ccccc3)c2)C1 (stereo not drawn)	-1%	-27%	13µM*	?	-19	-2%
Cc1cc(Oc2ccc(Cl)cc2)nc(-c2ccccn2)n1	5.6µM*	0.63µM*	5.2µM*	5.2µM*	46	?
CC(=O)Nc1ccc(S(=O)(=O)N(C)c2ccc(OCC(=O)Nc3ccccc3C(C)=O)cc2)cc1	.	.	21µM*	18µM*	-29	?
CCOC(=O)c1c(C)oc2c1c(C(c1ccncc1)N1CCOCC1)c(O)c1ccccc12 (stereo not drawn)	4%	?	?	21µM*	-25	?
CC1=N/C(=C\c2ccc([N+](=O)[O-])cc2)C(=O)N1c1cc(Cl)ccc1C	-14%	24%	9.2µM*	10µM*	-18	3%
O=C(CCS(=O)(=O)c1cc(Br)cc2c1N(C(=O)C1CC1)CC2)N1CCN(c2cccc(Cl)c2)CC1	.	.	-3%	2%	.	.
CCOC(=O)c1c(S(=O)(=O)N2CCCC(C(=O)N3CCN(c4cccc(C)c4C)CC3)C2)c(C)n(C)c1C (stereo not drawn)	.	.	9.2µM*	7.3µM*	.	.
CCC(CC)c1nnc(NC(=O)c2c(C)nn(Cc3ccccc3Cl)c2C)s1	?	11µM*	-26%	23µM*	23	-21%
O=C(OCCSCCOC(=O)C1CC=CCC1)C1CC=CCC1 (stereo not drawn)	.	.	9%	9%	-11	.
CCOC(=O)c1c(C)[nH]c(C)c1S(=O)(=O)N(C)CC(=O)Nc1ccc(C)c(F)c1	.	.	-18%	-16%	.	.
CCOc1ccccc1OCCOCCOc1ccccc1[N+](=O)[O-]	-1%	?	10µM*	-27%	18	4%
Cc1cnc(N2C(=O)c3ccc([N+](=O)[O-])cc3C2=O)s1	-9%	-29%	-1%	5%	?	1%

High-throughput results (PubChem)
